This note sets out measurements from PubChem BioAssay (NCATS).

The nature of assay [1]: AP1 Signaling Pathway (AID 357). Further: on the % scale 0 is the no-effect control and ±100 the full control effect. A digest of the protocol:
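ME-180 cells with beta-lactamase reporter under AP-1 response element, stimulated with EC50 EGF; compounds tested in titration series, 5 h at 37 °C. CCF4 substrate added 2.5 h at room temperature; 460/530 nm emission ratio gave %activity and AC50.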

The target in assay [2] is Cytochrome P450 1A2 (Homo sapiens) (UniProt P05177). Put plainly: p450-cyp1a2 (AID 410; calls by dose curve; further: potency means the concentration at half of the fitted maximal effect;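 on activity change, negative = inhibition: -100% = full effect of reference inhibitor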). In short, it runs like this: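 Read-out is luminescence from luciferin produced by CYP1A2 demethylation of Luciferin-ME (100uM, at Km). Detection reagent stopped the 60 min NADPH-dependent reaction; signals were normalized to 57 uM furafylline.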
Sequence of Cytochrome P450 1A2 (Homo sapiens) (P05177 whole entry, looked up): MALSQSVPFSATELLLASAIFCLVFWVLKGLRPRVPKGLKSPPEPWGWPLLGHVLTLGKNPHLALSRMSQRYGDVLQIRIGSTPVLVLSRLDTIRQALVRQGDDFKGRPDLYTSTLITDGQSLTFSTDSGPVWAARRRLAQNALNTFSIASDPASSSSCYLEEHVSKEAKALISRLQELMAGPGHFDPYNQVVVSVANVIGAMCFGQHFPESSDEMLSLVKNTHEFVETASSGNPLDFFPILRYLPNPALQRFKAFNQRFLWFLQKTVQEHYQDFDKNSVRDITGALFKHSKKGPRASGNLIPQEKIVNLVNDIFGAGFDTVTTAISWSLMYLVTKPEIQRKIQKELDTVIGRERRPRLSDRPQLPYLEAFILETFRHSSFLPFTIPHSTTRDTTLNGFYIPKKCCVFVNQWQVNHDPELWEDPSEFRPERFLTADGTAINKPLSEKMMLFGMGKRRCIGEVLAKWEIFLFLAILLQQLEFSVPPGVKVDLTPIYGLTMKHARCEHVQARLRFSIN
A short description of assay [3]: NFAT Signaling Pathway (AID 444).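 Further: carbachol stimulus at about its EC50 of 1 µM final; on the % scale 0 is the no-effect control and ±100 the full control effect.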 Conditions: Jurkat NFAT-bla M1, carbachol, beta-lactamase ratio, 5 h; at 17.2 µM (top of the series). A digest of the protocol:
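Jurkat cells with NFAT-driven β-lactamase reporter and co-expressed M1 receptor, stimulated with carbachol (final 1 uM, ~EC50), compound titration, 5 h at 37 °C. CCF4 loaded 1 h at RT; 460/530 nm ratio gave %activity and AC50.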

Assay [4] is described as follows: Stat Signaling Pathway (AID 446).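 Further: ME-180 cervical cancer cells given 40 pM IL-6 alongside compound; SIE-controlled beta-lactamase reporter measured as 460/530 nm FRET emission ratio; on the % scale 0 is the no-effect control and ±100 the full control effect.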 A digest of the protocol:
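Overnight-plated ME-180 cells bearing a STAT Inducible Element beta-lactamase reporter; 5 h co-exposure to compound and 40 pM IL-6; values normalized to 300 pM IL-6 and 125 nM JAK inhibitor controls.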

The target of assay [5] is Glucocorticoid receptor (Homo sapiens) (UniProt P04150). Description: GR-GFP Redistribution (AID 450;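 active means compounds whose dose series gives a full or clear partial fitted curve of increased nuclear translocation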; further: potency means the concentration at half of the fitted maximal effect). Particulars: U2OS GR-GFP nuclear translocation, laser cytometry, 2 h.
Sequence of Glucocorticoid receptor (Homo sapiens) (P04150 whole entry, looked up, the tested form may be a part): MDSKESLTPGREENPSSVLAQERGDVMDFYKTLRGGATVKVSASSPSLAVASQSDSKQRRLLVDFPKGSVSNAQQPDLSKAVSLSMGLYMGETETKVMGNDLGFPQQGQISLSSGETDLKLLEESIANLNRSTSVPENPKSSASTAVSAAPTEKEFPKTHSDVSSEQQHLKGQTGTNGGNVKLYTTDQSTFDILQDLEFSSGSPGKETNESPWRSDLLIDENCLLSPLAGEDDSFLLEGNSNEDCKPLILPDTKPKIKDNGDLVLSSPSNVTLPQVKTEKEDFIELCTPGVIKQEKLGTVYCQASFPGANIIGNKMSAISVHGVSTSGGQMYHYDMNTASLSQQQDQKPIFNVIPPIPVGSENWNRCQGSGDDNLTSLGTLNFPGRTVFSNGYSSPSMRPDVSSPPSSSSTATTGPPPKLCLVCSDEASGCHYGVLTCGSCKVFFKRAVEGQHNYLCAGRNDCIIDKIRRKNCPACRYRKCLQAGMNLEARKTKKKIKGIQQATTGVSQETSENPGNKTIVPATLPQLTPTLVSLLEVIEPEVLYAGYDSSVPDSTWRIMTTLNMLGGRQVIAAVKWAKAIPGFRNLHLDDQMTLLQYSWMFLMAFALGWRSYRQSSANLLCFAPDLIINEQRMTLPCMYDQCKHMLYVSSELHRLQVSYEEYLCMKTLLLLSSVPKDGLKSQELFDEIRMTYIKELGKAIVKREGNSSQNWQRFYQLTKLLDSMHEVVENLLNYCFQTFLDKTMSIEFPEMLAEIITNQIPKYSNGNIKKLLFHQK
Assay [6] has the same target. Description: GR-EFC Redistribution (AID 451; calls by dose curve; further: potency means the concentration at half of the fitted maximal effect). Conditions: CHO-K1 GR-EFC translocation, beta-gal luminescence, 2 h. A digest of the protocol: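 CHO-K1 cells expressing nuclear EA and GR-ED fragments of b-gal; compounds titrated up to 46 uM final, 2 h at 37 C. GR nuclear translocation read as complemented b-gal luminescence after 1 h RT detection.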
Assay [7] concerns the target Mitogen-activated protein kinase 10 (Mus musculus) (UniProt Q61831). Put plainly: JNK3 AlphaScreen Assay (AID 530).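 Further: kinase came from lysate of stimulated human HepG2 cells; signal reports phosphorylation of biotinylated GST-cJun 1-79 at Ser73 with 10 µM ATP; on the % scale 0 is the no-effect control and ±100 the full control effect.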 A digest of the protocol:
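HepG2 lysate (IL-1b/TNFa pre-activated) + biotin-GST-cJun 1-79 + anti-pSer73 cJun; cpd titration, 15 min RT; ATP 10 uM start; Tris pH 7.6, MgCl2, DTT, vanadate; beads in EDTA buffer; AlphaScreen.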
A general note: In Alpha technology, singlet oxygen from a donor bead excites a nearby acceptor bead.

Assay [8] addresses 3',5'-cyclic-AMP phosphodiesterase 4B (Homo sapiens) (UniProt Q07343). Description: qHTS Assay for Inhibitors of PDE-IV (AID 607; active means well fitted activation curve with a large enough effect in the main read-out, with a control signal flat, not every such curve was filed as active; further: % of control where 0% means no effect). In short, it runs like this: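 Live HEK293 cells with a modified cyclic nucleotide-gated (CNG) channel report intracellular cAMP via membrane-potential dye fluorescence (ex 535/em 590 nm). Endogenous PDE-IV was targeted. Compounds were tested at up to 22.9 uM final; RO 20-1724 100 uM served as control.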
On the technique in general: Quantitative high-throughput screening tests each substance at several concentrations.

The target in assay [9] is Cytochrome P450 3A4 (Homo sapiens) (UniProt P08684). Description: qHTS Assay for Activators of Cytochrome P450 3A4 (AID 885; active means well fitted curve in the direction sought with a large enough effect; an effect the other way counts as inactive or inconclusive; further: nearly all actives have a fitted effect of over 65% in size). A digest of the protocol: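 Using 20nM recombinant human CYP3A4 in potassium phosphate (200mM), substrate Luciferin-PPXE at 25uM, luminescent luciferin detection followed a 60-min RT NADPH reaction; data scaled to 57 uM ketoconazole.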
Sequence of Cytochrome P450 3A4 (Homo sapiens) (P08684 whole entry, looked up): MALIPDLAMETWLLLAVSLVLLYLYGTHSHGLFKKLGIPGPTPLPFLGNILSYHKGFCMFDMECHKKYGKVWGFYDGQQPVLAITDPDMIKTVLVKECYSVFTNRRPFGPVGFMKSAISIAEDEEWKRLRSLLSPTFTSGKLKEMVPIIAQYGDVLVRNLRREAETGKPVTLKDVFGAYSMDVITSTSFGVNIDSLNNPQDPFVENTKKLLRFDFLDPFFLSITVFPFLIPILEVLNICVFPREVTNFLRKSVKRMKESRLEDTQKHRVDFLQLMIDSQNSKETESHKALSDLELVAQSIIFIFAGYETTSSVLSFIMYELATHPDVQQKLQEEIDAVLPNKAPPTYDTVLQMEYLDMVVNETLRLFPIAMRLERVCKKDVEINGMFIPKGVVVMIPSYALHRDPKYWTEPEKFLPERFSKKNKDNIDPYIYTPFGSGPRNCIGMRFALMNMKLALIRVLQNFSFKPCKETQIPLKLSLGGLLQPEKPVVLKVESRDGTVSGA
Assay [10] is described as follows: qHTS Assay for Lipid Storage Modulators (AID 1519; calls by dose curve). Conditions: Drosophila S3 cells, BODIPY lipid droplet/cell ratio, laser cytometry, cells loaded with oleic acid; for activity change, negative = inhibition: at 25.7 µM (top of the series). In short, it runs like this:
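Cells seeded at 5,000 per well were treated with compounds over a concentration series and loaded with oleic acid (400 uM, as added). Lipid droplet fluorescence (488 nm excitation, 500-530 nm channel) was read by laser-scanning cytometry and normalized to 20 uM Triacsin C.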

The target in assay [11] is Ubiquitin carboxyl-terminal hydrolase 1 (Homo sapiens) (UniProt O94782). Put plainly: Inhibitors of USP1/UAF1: Pilot qHTS (AID 504865; active means well fitted curve in the direction sought with a large enough effect; an effect the other way counts as inactive or inconclusive;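 further: rhodamine fluorescence freed from ubiquitin-rhodamine substrate followed over time; top concentration of the series differs between compounds; on the % scale 0 is the no-effect control and ±100 the full control effect; nearly all actives have a fitted effect of over 35% in size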). A digest of the protocol:
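1nM USP1/UAF1 + cpd, 15 min RT; start w/ Ub-Rho 150nM final; kinetic FL 480/540 nm, 6 reads q60 s. Buffer 50mM HEPES pH 7.8, 0.5mM EDTA, 1mM TCEP, 0.01% Tween-20, 0.1 mg/ml BSA.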

Assay [12] deals with ATP-dependent 6-phosphofructokinase (Trypanosoma brucei brucei) (UniProt O15648). Put plainly: qHTS Assay to Find Inhibitors of T. brucei phosphofructokinase: hit validation (AID 492961; active means well fitted curve in the direction sought with a large enough effect; an effect the other way counts as inactive or inconclusive). In short, it runs like this:
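Inhibition of parasite PFK is measured as reduced ADP formation, quantified via luciferase after ATP depletion. Assay used 0.1 mM ATP, 0.5 mM F6P, 1.25 nM enzyme, 45 min incubation.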

In assay [13] the target is Luciferin 4-monooxygenase (Photinus pyralis) (UniProt P08659). Description: Biochemical firefly luciferase enzyme assay for NPC (AID 624030; active means well fitted curve in the direction sought with a large enough effect; an effect the other way counts as inactive or inconclusive;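 further: purified P. pyralis luciferase at 10 nM with luciferin and ATP substrate; 0% = DMSO and -100% = full luciferase inhibition by PTC124 control; nearly all actives have a fitted effect of over 70% in size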). In short, it runs like this:
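Purified P. pyralis luciferase at 10 nM in 50 mM Tris Acetate (final), luminescence read within 5 minutes of enzyme addition to compounds. Activity normalised to PTC124 versus DMSO; concentration-response curves classed by r2, magnitude and activity.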

Assay [14] in a line: S16 Schwann cell PMP22 intronic element firefly luciferase assay (AID 624032; active means well fitted curve in the direction sought with a large enough effect; an effect the other way counts as inactive or inconclusive;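 further: plate controls were DMSO for no effect and PTC124 positive control mean for full effect; nearly all actives have a fitted effect of over 30% in size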). A digest of the protocol: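 Rat S16 Schwann cells stably carrying firefly luciferase driven by a PMP22 intronic element, in 10% FBS, treated 24 h at 37 C. ONE-Glo luminescence normalized to PTC124 control and DMSO (0%); curves classed by r2, magnitude and activity.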
The nature of assay [15]: qHTS profiling for inhibitors of Plasmodium falciparum proliferation (AID 504749; active means well fitted curve in the direction sought with a large enough effect; an effect the other way counts as inactive or inconclusive;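 further: 0% = DMSO vehicle and full inhibition = artemisinin control; nearly all actives have a fitted effect of over 60% in size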). Conditions: P. falciparum in erythrocytes, SYBR Green DNA, 72 h, at 28.7 µM (top of the series). In short, it runs like this: (§1)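 SYBR Green fluorescence (ex 485 nm, em 535 nm) reports parasite DNA after 72 h compound exposure of infected red cells at 0.3% parasitemia, 2.5% hematocrit; signal normalized to 0.29 uM artemisinin and vehicle wells.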

The subject of a further assay is C2A. The description is as above. Particulars: P. falciparum in erythrocytes, SYBR Green DNA, 72 h; series mostly up to 28.7 µM. A digest of the protocol: as §1
The next assay concerns CP192. The assay is described as above. Conditions: P. falciparum in erythrocytes, SYBR Green DNA, 72 h; series mostly up to 28.7 µM. In short, it runs like this:
as §1

A further assay has as its system CP262. The assay is described as above. Particulars: P. falciparum in erythrocytes, SYBR Green DNA, 72 h; series mostly up to 28.7 µM. A digest of the protocol: as §1
In another assay the test system is CP286. Described as above. Conditions: P. falciparum in erythrocytes, SYBR Green DNA, 72 h; series mostly up to 28.7 µM. In short, it runs like this: as §1
The subject of a further assay is FAB9. The description is as above. Conditions: P. falciparum in erythrocytes, SYBR Green DNA, 72 h; series mostly up to 28.7 µM. A digest of the protocol: as §1
The mark [16] stands for this setting: measured here: cell count channel max response.
The mark [17] stands for this setting: measured here: lipid channel max response.

Each structure is given as a SMILES string. Values joined by “and” are separate entries in the source; they are usually repeats but may differ in a detail not shown here. Identical values can stand only once. Results filed as inconclusive are left out. Active and inactive are the calls of the source. Unless noted, the call rests on the fitted dose curve; in most records, active means well fitted curve in either direction with a large enough effect (not every such curve was filed as active); inconclusive means small, poorly fitted or top-dose-only effect, or another doubt; inactive means flat fitted curve, though single readings scatter.

Sequence of 3',5'-cyclic-AMP phosphodiesterase 4B (Homo sapiens) (Q07343 whole entry, looked up): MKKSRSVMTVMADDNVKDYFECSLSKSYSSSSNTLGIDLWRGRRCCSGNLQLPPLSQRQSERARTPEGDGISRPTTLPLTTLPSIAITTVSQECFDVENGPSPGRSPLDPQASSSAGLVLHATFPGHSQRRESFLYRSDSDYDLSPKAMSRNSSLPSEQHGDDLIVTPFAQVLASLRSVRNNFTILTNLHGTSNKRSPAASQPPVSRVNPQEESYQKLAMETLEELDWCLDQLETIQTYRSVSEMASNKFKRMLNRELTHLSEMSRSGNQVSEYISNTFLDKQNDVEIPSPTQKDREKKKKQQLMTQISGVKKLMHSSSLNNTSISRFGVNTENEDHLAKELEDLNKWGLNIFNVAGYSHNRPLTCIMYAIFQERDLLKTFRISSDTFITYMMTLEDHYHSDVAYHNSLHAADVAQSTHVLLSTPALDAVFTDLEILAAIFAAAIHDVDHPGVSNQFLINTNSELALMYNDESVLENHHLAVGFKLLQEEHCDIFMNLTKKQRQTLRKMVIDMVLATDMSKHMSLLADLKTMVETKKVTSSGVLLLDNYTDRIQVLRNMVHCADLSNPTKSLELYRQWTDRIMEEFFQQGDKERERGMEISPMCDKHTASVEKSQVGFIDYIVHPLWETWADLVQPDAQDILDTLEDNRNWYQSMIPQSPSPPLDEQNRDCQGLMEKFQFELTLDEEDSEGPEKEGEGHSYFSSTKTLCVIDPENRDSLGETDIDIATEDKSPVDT
Sequence of Ubiquitin carboxyl-terminal hydrolase 1 (Homo sapiens) (O94782 whole entry, looked up): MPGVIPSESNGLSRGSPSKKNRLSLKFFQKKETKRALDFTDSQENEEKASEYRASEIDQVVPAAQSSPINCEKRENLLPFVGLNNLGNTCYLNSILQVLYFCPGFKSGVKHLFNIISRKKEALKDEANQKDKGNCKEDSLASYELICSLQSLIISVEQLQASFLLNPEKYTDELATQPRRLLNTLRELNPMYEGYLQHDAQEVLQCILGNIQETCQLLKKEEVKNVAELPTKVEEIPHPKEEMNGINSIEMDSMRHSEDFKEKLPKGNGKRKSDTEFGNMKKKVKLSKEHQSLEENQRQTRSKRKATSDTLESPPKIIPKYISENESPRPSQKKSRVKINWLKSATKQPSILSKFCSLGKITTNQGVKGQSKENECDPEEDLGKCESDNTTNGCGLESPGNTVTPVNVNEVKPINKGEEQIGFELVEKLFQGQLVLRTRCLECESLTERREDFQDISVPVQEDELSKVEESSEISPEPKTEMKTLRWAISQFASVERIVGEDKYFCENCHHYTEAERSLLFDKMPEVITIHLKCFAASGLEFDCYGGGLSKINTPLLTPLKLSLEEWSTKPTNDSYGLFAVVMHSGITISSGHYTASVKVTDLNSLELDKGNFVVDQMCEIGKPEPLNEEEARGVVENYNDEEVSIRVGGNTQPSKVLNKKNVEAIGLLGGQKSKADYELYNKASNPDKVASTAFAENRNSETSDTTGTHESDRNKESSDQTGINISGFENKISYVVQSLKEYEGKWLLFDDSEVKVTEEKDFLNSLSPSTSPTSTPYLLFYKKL
Sequence of ATP-dependent 6-phosphofructokinase (Trypanosoma brucei brucei) (O15648 whole entry, looked up): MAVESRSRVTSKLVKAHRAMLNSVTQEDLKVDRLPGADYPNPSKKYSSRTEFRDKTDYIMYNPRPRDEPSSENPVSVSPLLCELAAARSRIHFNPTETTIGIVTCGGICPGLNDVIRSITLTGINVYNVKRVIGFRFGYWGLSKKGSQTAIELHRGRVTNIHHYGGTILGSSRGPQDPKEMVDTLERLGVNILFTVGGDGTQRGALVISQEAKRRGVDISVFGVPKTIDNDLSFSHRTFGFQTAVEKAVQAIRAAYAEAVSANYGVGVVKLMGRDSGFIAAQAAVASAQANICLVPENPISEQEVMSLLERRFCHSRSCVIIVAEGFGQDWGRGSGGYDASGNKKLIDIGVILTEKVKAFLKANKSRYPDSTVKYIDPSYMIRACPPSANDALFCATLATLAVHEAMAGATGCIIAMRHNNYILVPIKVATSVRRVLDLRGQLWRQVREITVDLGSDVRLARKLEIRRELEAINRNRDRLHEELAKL
Sequence of Luciferin 4-monooxygenase (Photinus pyralis) (P08659 whole entry, looked up): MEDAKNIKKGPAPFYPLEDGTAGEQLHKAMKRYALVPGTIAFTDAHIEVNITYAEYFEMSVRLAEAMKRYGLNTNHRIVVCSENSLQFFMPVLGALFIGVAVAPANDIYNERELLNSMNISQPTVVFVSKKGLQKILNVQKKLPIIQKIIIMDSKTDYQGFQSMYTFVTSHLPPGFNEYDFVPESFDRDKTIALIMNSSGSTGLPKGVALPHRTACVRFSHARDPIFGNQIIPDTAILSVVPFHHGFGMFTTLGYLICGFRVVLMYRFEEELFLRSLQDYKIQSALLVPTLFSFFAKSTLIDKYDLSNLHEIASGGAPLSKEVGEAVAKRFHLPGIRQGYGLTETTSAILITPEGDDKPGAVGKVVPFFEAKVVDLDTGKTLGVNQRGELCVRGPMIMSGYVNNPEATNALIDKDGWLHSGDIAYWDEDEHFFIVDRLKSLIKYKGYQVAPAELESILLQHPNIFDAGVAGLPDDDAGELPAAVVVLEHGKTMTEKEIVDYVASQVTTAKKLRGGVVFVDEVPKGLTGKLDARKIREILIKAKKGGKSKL

With `C/C=C1\C[N@@+]2(C)CC[C@@]34C(=C(C=O)[C@H]1C[C@H]32)Nc1ccccc14`, the outcome in assay [1], in assay [4] and in [7] was inactive. For the same compound, the Potency entry in assay [2], in [8], in [9] and in [11] was “inactive” in each case. For the same compound, the activity change, negative = inhibition is -3.46% (inactive) in [3] and -2.98% (inactive) in assay [10]. For the same compound, the Potency in [5] and in assay [6] was > 20.6 µM (inactive) each time. Besides, the results for the max response in assay [10] (setting [16]) and in [10] (setting [17]) were -3.08% and -5.51%, respectively.
On to `N[C@H]1C[C@H]1c1ccccc1`, for which the compound was classed as inactive in [1], in [4] and in assay [7]. In [2], the Potency was 5.01 µM (active). For the same compound, the figures for the activity change, negative = inhibition in assay [3] and in [10] were -3.83% (inactive) and -0.294% (inactive), respectively. Besides, the Potency result (in assay [8]; in assay [12]; in [13]; in assay [14]; in the assay with C2A; in the assay on CP192) was “inactive” in each case. In addition, the Potency result in the assay on CP262, in the assay with CP286 and in the assay with FAB9 was “inactive” each time. Further, the max response came to 5.35% in assay [10] (setting [16]) and 3.84% in [10] (setting [17]). Moreover, the activity, negative = inhibition in assay [15] (parasite line A) is 10.1% (inactive); in assay [15] (parasite line B), 3.27% (inactive).
In the case of `C=C1[C@@H]2C[C@@]3([C@H]1O)[C@H]1C[C@@H]4[C@@]5(C)CC[C@H](O)[C@]4([C@H]1N(CC)C5)[C@H]3C[C@H]2O`, the compound was called inactive in assay [1], in [4] and in assay [7]. The Potency result in assay [2], in assay [8] and in assay [11] was “inactive” in each case. In addition, the activity change, negative = inhibition in assay [3] was -13% (inactive); in assay [10], -1.27% (inactive). For the same compound, the Potency in assay [5] and in assay [6] was > 20.6 µM (inactive) in each case. Moreover, the max response in assay [10] (setting [16]) was -11.5%; in assay [10] (setting [17]), -13.2%.
In the case of `CCN1C[C@]2(C)CC[C@H](O)[C@@]34[C@@H]5CC6[C@@H](OC)C[C@@](O)([C@@H]5[C@@H]6O)[C@H](C[C@@H]23)[C@H]14`, the result in assay [1], in [4] and in assay [7] was inactive. For the same compound, the Potency result in [2] and in assay [8] was “inactive” in each case. Besides, the activity change, negative = inhibition is -2.56% (inactive) in assay [3] and -2.73% (inactive) in [10]. The Potency in [5] and in assay [6] was > 20.6 µM (inactive) each time. Besides, the max response in [10] (setting [16]) was -6.13%; in [10] (setting [17]), -11.4%.
As for `C=C1[C@@H]2CC[C@H]3[C@@]4(C)C[C@@H](O[C@@H]5O[C@H](CO)[C@H](OS(=O)(=O)O)[C@@H](OS(=O)(=O)O)[C@@H]5OC(=O)CC(C)C)C[C@@H](C(=O)O)[C@H]4CC[C@@]3(C2)[C@H]1O`, the call in assay [1], in assay [4] and in assay [7] was inactive. Also, the Potency result in assay [2], in assay [8] and in [11] was “inactive” in each case. In addition, the activity change, negative = inhibition in [3] was 13.2% (inactive); in assay [10] it was -6.46% (inactive). Further, the Potency in assay [5] and in assay [6] was > 20.6 µM (inactive) throughout. For the same compound, the max response in assay [10] (setting [16]) was -23.7%; in assay [10] (setting [17]) it was -28.9%.
On to `CN1Cc2c(ccc3c2OCO3)[C@@H]2[C@@H](O)Cc3cc4c(cc3[C@@H]21)OCO4`, for which the compound was called inactive in assay [1], in [4] and in assay [7]. Moreover, the Potency is 2.51 µM (active) and 794 nM (active) in assay [2]; > 20.6 µM (inactive) and > 46 µM (inactive) in assay [5]; > 20.6 µM (inactive) and > 46 µM (inactive) in assay [6]. Moreover, the Potency entry in assay [8] and in [9] was “inactive” throughout. Further, the activity change, negative = inhibition in [10] was 0.247% (inactive). For the same compound, the max response in [10] (setting [16]) was 0.16%; in assay [10] (setting [17]), -1.15%.
Regarding `C=C1C/C(=C\C)C(=O)O[C@@H]2CCN3CC=C(COC(=O)[C@@]1(C)O)[C@H]23`, the result in assay [1], in [4] and in assay [7] was inactive. The Potency result in [2], in assay [8] and in assay [9] was “inactive” throughout. In addition, the activity change, negative = inhibition is -7.46% (inactive) in [3] and 1.53% (inactive) in assay [10]. Also, the Potency in assay [5] and in [6] was > 20.6 µM (inactive) in each case. Further, the figures for the max response in assay [10] (setting [16]) and in assay [10] (setting [17]) were 8.7% and 10.5%, respectively.
